Data on seven molecules can be found in PubChem BioAssay (NCI).

Test systems include HCT-15 colon; HT29 colon; SNB-75 CNS; SNB-19 CNS; U251 CNS; PC-3 prostate; SK-MEL-5 melanoma; UACC-62 melanoma; LOX IMVI melanoma; SK-MEL-28 melanoma; EKVX NSCLC; SN12C renal; UO-31 renal; TK-10 renal; ACHN renal; CAKI-1 renal; A498 renal; CCRF-CEM leukemia; MOLT-4 leukemia.
Test in all cases: NCI-60 one-dose screen, 48 h (100 = growth as untreated, 0 = no growth, -100 = all killed)
Common to all, as to conditions: 10 µM unless noted

Compounds without any hit were thinned out: in the full panel of roughly 83,000, 20% have a hit.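 A percent growth of 40 corresponds to 60% growth inhibition; 0 means no net growth; -100 means all cells died. Active threshold: below 10.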 Values without a mark were called inactive. The source made the active and inactive calls.

For `Cc1nc(N)sc1-c1ccnc(Nc2ccc(N3CCOCC3)cc2)n1`, the growth in the assay on HCT-15 colon was 44.7%; in the assay with HT29 colon, 25.5%; with SNB-75 CNS it was -11% (active); in the assay with SNB-19 CNS, 29.9%; in the assay with U251 CNS, 27.9%; with PC-3 prostate it was 38.3%. Besides, the growth with SK-MEL-5 melanoma is 70.8%; in the assay on UACC-62 melanoma, 41.6%; in the assay with LOX IMVI melanoma, 29.6%; in the assay on SK-MEL-28 melanoma, 61.5%; in the assay with EKVX NSCLC, 71.7%; with SN12C renal, 49.8%. Moreover, the growth is 19.7% in the assay with UO-31 renal; 39.9% in the assay with TK-10 renal; 29.7% with ACHN renal; 20.8% with CAKI-1 renal; 32.6% in the assay with A498 renal; 23% in the assay on CCRF-CEM leukemia. In addition, the growth in the assay with MOLT-4 leukemia was 13.8%.
As to `CCOC(=O)c1sc(NC(=O)COc2ccc(/C=C3\Cc4ccc(Cl)cc4C3=O)cc2)nc1C`, the growth was 120% with HCT-15 colon; 116% in the assay with HT29 colon; 95.8% in the assay on SNB-75 CNS; 102% with SNB-19 CNS; 99.2% in the assay on U251 CNS; 97% in the assay with PC-3 prostate. Besides, the growth in the assay on SK-MEL-5 melanoma is 106%; with UACC-62 melanoma, 93.4%; in the assay on LOX IMVI melanoma, 97.9%; in the assay with SK-MEL-28 melanoma, 127%; with EKVX NSCLC, 111%; in the assay on SN12C renal it was 102%. Moreover, the growth was -77.3% (active) in the assay with UO-31 renal; 149% with TK-10 renal; 102% in the assay on ACHN renal; 96.1% in the assay on CAKI-1 renal; 143% in the assay on A498 renal; 101% with CCRF-CEM leukemia. The growth with MOLT-4 leukemia was 60.6%.
`CCCNC(=O)c1cn2ncnc(Nc3cc(C(=O)NC4CC4)ccc3C)c2c1C`: the growth with HCT-15 colon is 87.2%; in the assay with HT29 colon, 81.9%; with SNB-75 CNS, 74.6%; with SNB-19 CNS, 70.7%; in the assay on U251 CNS it was 77.2%; with PC-3 prostate it was 74.3%. The growth was 38.2% in the assay with SK-MEL-5 melanoma; 49.1% with UACC-62 melanoma; 40.1% in the assay with LOX IMVI melanoma; 30.1% in the assay with SK-MEL-28 melanoma; 87.2% in the assay with EKVX NSCLC; 88.4% in the assay with SN12C renal. In addition, the growth is 45.2% with UO-31 renal; 104% with TK-10 renal; 58.6% in the assay on ACHN renal; 67.6% with CAKI-1 renal; 56.9% in the assay with A498 renal; 73.9% in the assay with CCRF-CEM leukemia. The growth in the assay on MOLT-4 leukemia was 92.6%.
On to `NC(=O)c1c(OCc2c(F)cc(Br)cc2F)nsc1NC(=O)NCCCCN1CCCC1`, for which the growth in the assay with HCT-15 colon is 5.99% (active); in the assay with HT29 colon it was -38.9% (active); with SNB-75 CNS, -79.9% (active); in the assay on SNB-19 CNS it was 5.06% (active); with U251 CNS, -83.3% (active); with PC-3 prostate, 3.22% (active). Also, the growth with SK-MEL-5 melanoma was -99.1% (active); with UACC-62 melanoma, -75.6% (active); in the assay on LOX IMVI melanoma, -90.6% (active); with SK-MEL-28 melanoma, -74.6% (active); in the assay with EKVX NSCLC it was 4.31% (active); in the assay with SN12C renal, 0.752% (active). For the same molecule, the growth was -76.8% (active) with UO-31 renal; -1.76% (active) in the assay with TK-10 renal; -29.7% (active) with ACHN renal; -26.2% (active) in the assay on CAKI-1 renal; -13.8% (active) in the assay on A498 renal; 2.77% (active) in the assay on CCRF-CEM leukemia. Also, the growth in the assay with MOLT-4 leukemia was -16.4% (active).
In the case of `CCN1CCN(Cc2ccc(-c3cc4c(N[C@H](C)c5ccccc5)ncnc4[nH]3)cc2)CC1`, the growth in the assay with HCT-15 colon was 50.1%; with HT29 colon, 4.82% (active); in the assay on SNB-75 CNS, 75.1%; in the assay on SNB-19 CNS it was 46.2%; in the assay with U251 CNS it was 56.8%; in the assay with PC-3 prostate it was 41.3%. The growth with SK-MEL-5 melanoma was 59.8%; with UACC-62 melanoma it was 7.59% (active); with LOX IMVI melanoma it was 13.5%; with SK-MEL-28 melanoma, 16.7%; in the assay on EKVX NSCLC, 41.8%; in the assay on SN12C renal it was 25%. Besides, the growth in the assay with UO-31 renal is 13.5%; with TK-10 renal, 2.14% (active); in the assay with ACHN renal it was 9.72% (active); with CAKI-1 renal, 21.7%; with A498 renal, 25.4%; with CCRF-CEM leukemia it was 25.4%. Besides, the growth in the assay on MOLT-4 leukemia is 37.8%.
As to `O=C(Nc1ccc(-c2ccnc(Nc3ccc(N4CCOCC4)cc3)n2)cc1)[C@@H]1CCCN1`, the growth in the assay on HCT-15 colon is 23.3%; in the assay on HT29 colon, 18.6%; in the assay on SNB-75 CNS, -1.55% (active); with SNB-19 CNS, 83.4%; in the assay on U251 CNS it was 51.4%; with PC-3 prostate, 61.2%. The growth in the assay on SK-MEL-5 melanoma was 49.2%; with UACC-62 melanoma it was 68.5%; in the assay with LOX IMVI melanoma it was 30.4%; with SK-MEL-28 melanoma it was 54.5%; in the assay with EKVX NSCLC, 71.7%; in the assay on SN12C renal, 45.6%. Besides, the growth was 26.5% in the assay with UO-31 renal; 71.6% in the assay with TK-10 renal; 44.1% with ACHN renal; 29.9% in the assay on CAKI-1 renal; 26.2% in the assay on A498 renal; 28.1% in the assay with CCRF-CEM leukemia. Also, the growth in the assay with MOLT-4 leukemia is 21.7%.
Consider `CCN(CCCOc1ccc2c(Nc3cc(CC(=O)Nc4cccc(F)c4)[nH]n3)ncnc2c1)CCOP(=O)(O)O`, for which the growth with HCT-15 colon is 84.7%; in the assay on HT29 colon, 30.5%; with SNB-75 CNS, 80.5%; in the assay with SNB-19 CNS, 71.1%; in the assay with U251 CNS, 71.8%; with PC-3 prostate, 80%. Moreover, the growth is 99.8% in the assay on SK-MEL-5 melanoma; 53.7% in the assay with UACC-62 melanoma; 42% in the assay with LOX IMVI melanoma; 55.3% in the assay on SK-MEL-28 melanoma; 99.3% in the assay on EKVX NSCLC; 79% with SN12C renal. Moreover, the growth with UO-31 renal is 69.3%; in the assay with TK-10 renal it was 83.9%; in the assay on ACHN renal it was 95.5%; in the assay with CAKI-1 renal it was 58.1%; in the assay with A498 renal it was 98.4%; with CCRF-CEM leukemia, 51.4%. Further, in the assay on MOLT-4 leukemia, the growth was 46.5%.
